Source: PubChem (National Center for Advancing Translational Sciences (NCATS))
An excerpt weighted towards active compounds, which were near 21% of everything screened.
IL1B secr inh: inflammasome signaling inhibition, IL-1 beta readout; activity change, % at 57.5 µM; THP-1 LPS/ATP IL-1B secretion, AlphaLISA, 16 h; stronger effect = lower value; AID 743279; 360,000 compounds, 4.7% hits; in the data active = activity change below about -50%; inconclusive = mostly about -30% to -49%; note: % is set by controls: 0 for no effect and ±100 for the full control effect
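THP-1 cells pretreated 1 hr with compounds (up to 57.5 uM final), then stimulated with LPS (250 ng/mL final) plus ATP (1.25 mM final); secreted IL-1B measured by AlphaLISA after 16 hr, decreased signal indicating inhibition.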
DRD3 agonist: agonists of human D3 dopamine receptor; P35462; D3R DiscoveRx beta-arrestin cells, luminescence, 90 min; max activation, %; 410,000 compounds, 0.58% hits; in the data active = max activation above about 30%; note: 0% is about no effect
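Agonist-mode cell screen: cells plated at 1500/well and incubated overnight at 37 °C, then exposed to library compounds for 90 min at 37 °C. Detection reagent was added for 30–60 min at room temperature, and luminescence was read.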
D3 antag: D3 dopamine receptor (human) antagonism. D3R cells, DiscoveRx beta-arrestin luminescence, antagonist mode; stronger effect = lower value. max response, negative = inhibition, %. P35462. AID 652054. 360,000 compounds, 2.5% hits; in the data active = max response below about -50%; inconclusive = no clear call, values can overlap the other calls; note: % is set by controls: 0 for no effect and ±100 for the full control effect
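Cells expressing the human receptor were seeded at 1500 cells/well, incubated overnight at 37 degrees C in 5% CO2, then exposed to library compounds with dopamine controls for 90 minutes at 37 degrees C before luminescent detection.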
DT40 TDP1 CPT: DT40-hTDP1 cell growth loss with CPT | chicken DT40 Tdp1-/-;hTDP1 cells + 20 nM CPT, ATP luminescence, 48 h | Potency, µM (highest dose often 46.2 µM), without a hit: at the highest dose activity change, negative = growth inhibition, usual class: inhibitors | 420,000 compounds, 12% hits; note: potency is the fitted concentration of half-maximal effect; % is set by controls: 0 for no effect and ±100 for the full control effect; nearly all actives have a fitted effect of over 55% in size
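Chicken DT40 Tdp1-/- cells stably complemented with human TDP1 were seeded at 400 cells/well in medium containing 20 nM camptothecin, exposed to pin-transferred compounds, and grown at 37 °C for at least 48 hr. Viability was read as ATP luminescence.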
DT40 TDP1 no CPT: qHTS for Inhibitors of human tyrosyl-DNA phosphodiesterase 1 (TDP1): qHTS in cells in absence of CPT. DT40 Tdp1-/- hTDP1 cells, no CPT, ATP luminescence, 48 h. 420,000 compounds, 15% hits. Potency, µM (series often up to 46.2 µM), for inactives: at the highest dose activity change, negative = growth inhibition, usual class: inhibitors. AID 686978, 2013; note: potency is the fitted concentration of half-maximal effect; % is set by controls: 0 for no effect and ±100 for the full control effect; nearly all actives have a fitted effect of over 55% in size
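Chicken DT40 Tdp1-/- cells stably complemented with human TDP1 were seeded at 400 cells/well with DMSO in place of 20 nM camptothecin. After compound pinning, cells grew at least 48 hr at 37 °C; viability read by CellTiter-Glo luminescence.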
ClpP mod: qHTS Assay for Activators of ClpP. purified B. subtilis ClpP, FRET peptide cleavage, 20 min. Potency, µM (series often up to 57.5 µM), without a hit: at the highest dose activity change, negative = active. 340,000 compounds, 1.9% hits. AID 651965, 2013; active = well fitted falling curve with a large enough effect; inconclusive = small, poorly fitted or top-dose-only effect; inactive = no such curve, though single readings can be large or run the other way; note: potency is the fitted concentration of half-maximal effect; the source files actives as falling curves though it sought activators and does not explain the sign; nearly all actives have a fitted effect of over 65% in size
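Purified B. subtilis ClpP, 10 microg/mL final in Tris/HCl pH8 with KCl, BSA, glycerol and Tween-20, cleaved an Abz/nitrotyrosine-quenched decapeptide. Fluorescence (ex 320, em 430) was read at 0 and 20 min at room temperature. Delta was normalized to 5.8 microM ADEP and DMSO/no-enzyme controls.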
Starred values were filed as active, the others as inactive; ? = inconclusive; nt = no result shown; ! = a repeat was not active. Unless noted, calls come from the whole dose curve; as a rule, active = well fitted inhibition curve with a large enough effect; inconclusive = small, poorly fitted or top-dose-only effect; inactive = flat fitted curve, though single readings scatter.

SMILES	IL1B secr inh	DRD3 agonist	D3 antag	DT40 TDP1 CPT	DT40 TDP1 no CPT	ClpP mod
Cn1c(C(=O)Nc2ccc3c(c2)OCCO3)cc2c(=O)n(C)c3ccccc3c21	-69*	5	52	13µM*	12µM*	-18%
CCOC(=O)C1=CN(Cc2cccc(F)c2)S(=O)(=O)N(C)C1c1ccc(F)c(Cl)c1 (stereo unspecified)	16	-11	-4	?	16µM*	-3%
CCN(CC)C(=O)C12CC3CC(CC(Br)(C3)C1)C2	-7	-6	-18	-3%	-4%	nt
CCCOc1cccc(C(=O)N(Cc2ccccc2)C2CCS(=O)(=O)C2)c1 (stereo unspecified)	25	16	1	-4%	?	0%
C[C@]12CC[C@@H]3c4ccc(O)cc4CC[C@H]3[C@@H]1CC[C@@H]2OC(=O)CCC1CCCC1	23	45*!	72	-11%	8%	2%
Cc1cc(C)nc(/N=C(\N)C2=C(O)CC(C)(C)CC2=O)n1	-27	2	-28	-22%	-10%	0%
O=C(NCc1ccc(F)cc1F)[C@@H]1CCCN1C(=O)[C@@H]1CCCN1	11	-2	0	-16%	-10%	-4%
CC1(c2ccc3ccccc3c2)NC(=O)N(CC(=O)Nc2ncccc2O)C1=O (stereo unspecified)	-21	-4	-11	-13%	14%	-1%
O=C(Nc1cccc(/C=C/c2ccccn2)c1)c1ccc(-n2cncn2)c([N+](=O)[O-])c1	-76*	12	60	16µM*	6.5µM*	-1%
COc1ccc(/C=C(\C#N)C(=O)NCc2ccccc2)cc1O	-86*	-19	-9	-29%	-29%	nt
CCCC[C@@H]1CC2=C(C(=O)OC(C)(C)O2)[C@@H](c2ccc(F)cc2)O1	4	5	0	-20%	?	1%
Oc1ccc(/C=N/n2cnn(Cc3ccccc3Cl)c2=S)c(O)c1	16	13	12	?	-5%	-1%
CC1CCCN(C(=O)c2cccc(S(=O)(=O)N3CCCc4ccccc43)c2)C1 (stereo unspecified)	-15	-12	-6	10µM*	10µM*	0%
Cc1cccc(NC(=O)C2CCN(S(=O)(=O)c3ccc4c(c3)OCCO4)CC2)n1	-4	-5	-54*	-13%	-25%	-4%
COc1ccc(CCNC(=O)c2cn3ccc(C)cc3n2)cc1OC	22	1	1	?	16µM*	-12%
OC(CN1CCN(Cc2ccccc2)CC1)c1ccccc1 (stereo unspecified)	-10	-2	-22	8%	-16%	1%
O=S(=O)(NC1CC2CCC1C2)c1ccc(Br)s1 (stereo unspecified)	10	-6	-22	?	23µM*	-17%
O=C(Nc1ccccc1C(=O)Nc1nnc(C(F)(F)F)s1)c1ccccc1	nt	27	2	2.9µM*	4.1µM*	nt
Cn1c(=O)c2c(SCC(=O)Nc3ccc4c(c3)OCCO4)nc(CC(C)(C)C)nc2n(C)c1=O	7	0	6	26µM*	?	-3%
Cc1ccc(-n2ncc3c(=O)n(CC(=O)N4CCCc5ccccc54)cnc32)cc1C	-24	1	49	?	16µM*	?
Cc1nc2cc(NCc3cc([N+](=O)[O-])ccc3O)ccc2n1Cc1ccccc1	16	-3	-9	-29%	?	nt
O=C(COC(=O)CNS(=O)(=O)c1cccc(F)c1)NCCc1ccccc1	11	5	5	6%	-5%	nt
O=C(Nc1ccccc1OC(=O)c1ccc(Cl)cc1)c1ccc(Cl)cc1	13	-1	-3	?	16µM*	?
Cc1cc(NC(=O)Cn2nnc3sc4c(c3c2=O)CCCC4)no1	-10	17	-22	-11%	-21%	-3%
NC(=O)C1=C[C@@H](c2ccc(C(F)(F)F)cc2)C[C@@H](OCc2ccc(CO)cc2)O1	-13	-7	-56*	?	15µM*	-1%
SMILES	IL1B secr inh	DRD3 agonist	D3 antag	DT40 TDP1 CPT	DT40 TDP1 no CPT	ClpP mod
O=S(=O)(N/N=C\c1c(F)cccc1Cl)c1ccc(Cl)cc1	6	-11	?	13µM*	?	1%
CSc1ccccc1NC(=O)CN(C)CC(=O)Nc1ccccc1F	-1	-2	-8	-4%	-25%	-5%
NC(=O)c1nsc(C(=O)N(Cc2ccco2)C(C(=O)NCc2ccc(F)cc2)c2ccc(O)cc2)c1N (stereo unspecified)	?	-12	10	16µM*	?	nt
C[C@H](OC(=O)c1[nH]cnc1C(=O)N1CCN(C(=O)OC(C)(C)C)CC1)c1ccccc1	39	20	-8	?	26µM*	0%
CCCOc1ccc(/C=C/C(=O)Nc2ccc([N+](=O)[O-])cc2)cc1	-87*	11	7	18µM*	21µM*	-3%
COc1cc(SC)ccc1C(=O)OCC(=O)N1CCCC1	4	0	9	9%	2%	nt
Cc1nn(C)c(C)c1CCC(=O)N1CCCC(Nc2ccc(C(C)C)cc2)C1 (stereo unspecified)	48	1	6	-11%	-14%	1%
O=C(Nc1cc(S(=O)(=O)N2CCOCC2)ccc1Cl)c1ccc(=O)[nH]c1	15	16	5	15%	-19%	nt
COC(=O)C1=C(Cn2cnc3ccccc32)NC(=O)NC1c1cc(C)ccc1C (stereo unspecified)	-9	40*	59	?	?	-2%
COc1cc(-c2nc3c4ccccc4nc(=S)n3[nH]2)cc(OC)c1OC	22	8	11	?	?	nt
O=C(Cc1ccc(NC(=O)C2CCCN(C(=O)C3CCCCC3)C2)cc1)Nc1cccc(C(=O)N2CCCC2)c1 (stereo unspecified)	24	9	-17	29µM*	?	-2%
COC(=O)c1ccc(NC(=O)CN(C)Cc2cccc(F)c2)cc1	-105*	-15	-11	-19%	13µM*	nt
CC(OC(=O)c1ccccc1NS(=O)(=O)c1cccc(N)c1)C(=O)N(C)Cc1ccccc1 (stereo unspecified)	-12	-4	-2	?	23µM*	-10%
O=C(NCc1ccc2c(c1)OCO2)C1CCCN(S(=O)(=O)c2cccc3nonc23)C1 (stereo unspecified)	-5	3	4	?	?	3%
COCCCNC(=S)N/N=C/c1ccc2c(c1)OCO2	-23	6	-5	5%	-14%	-6%
